Source: PubChem BioAssay AID743449 (Broad Institute, 2014)
Out of some 9,900 compounds screened, about 90 (0.9%) were called active. Another 2% or so got no clear call; they are omitted. The sample holds actives, similar compounds and a random draw of the others, so the mix is not that of the screen.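 How the source made its calls: active means mean normalized replicate activity at least 50 and at least half of replicates each reaching 50; inconclusive means only one of the two criteria met; inactive means neither criterion met.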

Experiment: YAP1 pathway inhibitors via CTGF transcript, primary screen, DLD1 colon cancer cells, RT-qPCR, single point (AID 743449);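 further: 0% = neutral control wells and 100% = dasatinib control wells; higher means stronger suppression of CTGF expression like dasatinib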
Conditions: DLD1 CTGF mRNA qPCR, 24 h; at 12.5 µM; active compounds read high

inhibition, inactive:
CCNC(=O)[C@@H]1[C@@H](CO)[C@@H]2Cn3c(cccc3=O)[C@H]1N2C(=O)Nc1cc(F)ccc1F -43%
C[C@@H](NC(=O)C[C@@H]1C[C@H]2c3cc(NS(=O)(=O)c4ccc(F)cc4)ccc3O[C@H]2[C@@H](CO)O1)c1ccccc1 -0.447%
C[C@H]1CN([C@@H](C)CO)C(=O)c2cc(C#Cc3ccccc3)cnc2O[C@@H]1CN(C)C(=O)c1ccccc1 34.5%
COc1ccccc1S(=O)(=O)N1CC[C@@H]2[C@@H](CO)N(C)c3ccc(-c4cccc(C#N)c4)cc3[C@@H]21 32%
CCc1nc(N2[C@H](CO)[C@H](c3ccccc3-c3ccc(F)cc3)[C@@H]2C#N)sc1C -17.7%
CCCC(=O)N1CC2(C1)CN(CC1CC1)[C@@H](CO)c1[nH]c3cc(OC)ccc3c12 -16.5%
CCCN1C[C@H](C)[C@H](OC)CN(C)C(=O)c2ccc(NS(=O)(=O)c3cn(C)cn3)cc2OC[C@H]1C -8.06%
CCCN1C[C@H](C)[C@@H](OC)CN(C)C(=O)c2cc(NS(=O)(=O)c3ccccc3)ccc2OC[C@H]1C 2.69%
COCC(=O)N1CC(=O)N2[C@H](CO)[C@H](c3ccc(C#CC4CC4)cc3)[C@@H]2C1 -14.5%
C[C@H]1CN([C@@H](C)CO)C(=O)c2ccccc2-c2ccccc2CO[C@H]1CN(C)Cc1ccccc1C(F)(F)F 12.5%
CCCNC(=O)N(C)C[C@H]1[C@H](c2ccccc2)[C@@H](CO)N1C(=O)c1ccccc1 13.1%
OC[C@@H]1[C@@H](c2ccc(-c3cccnc3)cc2)[C@H]2CN(Cc3ccccn3)CCCCN12 -1.92%
O=C(CN1CCOCC1)N1CC(=O)N2[C@H](C1)[C@@H](c1ccc(-c3cccc(F)c3)cc1)[C@@H]2CO 10.6%
C[C@H](CO)N1C[C@H](C)[C@H](CN(C)C(=O)Nc2ccc(-c3ccccc3)cc2)OCc2ccccc2-c2ccccc2C1=O 28.1%
COc1cccc(-c2ccc([C@H]3[C@@H](CO)N(C(=O)Cc4ccncc4)[C@H]3C#N)cc2)c1 -2.53%
COc1ccc2c3c(n(C)c2c1)[C@@H](CO)N(S(C)(=O)=O)CC31CCN(Cc2nccs2)CC1 14%
COc1ccc(S(=O)(=O)Nc2ccc3c(c2)C(=O)N([C@H](C)CO)C[C@H](C)[C@H](CN(C)S(=O)(=O)c2ccc(Cl)cc2)OCCCC[C@@H](C)O3)cc1 -2.26%
COc1ccc2c3c(n(C)c2c1)[C@H](CO)N(Cc1ccncc1)CC31CN(C(=O)Nc2cccc(F)c2)C1 46.1%
C[C@H](CO)N1C[C@H](C)[C@@H](CN(C)C(=O)Nc2ccc3c(c2)OCO3)Oc2c(NC(=O)c3nc4ccccc4s3)cccc2C1=O 46.6%
Cc1noc(C)c1NC(=O)N(C)C[C@@H]1Oc2cc(C#CCN(C)C)ccc2S(=O)(=O)N([C@H](C)CO)C[C@H]1C -1.27%
CO[C@@H]1CN(C)C(=O)c2cc(NS(=O)(=O)c3cccc(Cl)c3)ccc2OC[C@H](C)NC[C@@H]1C 4.93%
COc1ccc(S(=O)(=O)Nc2ccc3c(c2)C(=O)N([C@H](C)CO)C[C@H](C)[C@@H](CN(C)C(=O)Nc2c(C)noc2C)OCCCC[C@H](C)O3)cc1 -7.64%
CCC(=O)N1C[C@@H](C)[C@@H](OC)CN(C)C(=O)c2cc(NC(=O)Nc3ccc(Cl)cc3)ccc2OC[C@H]1C -27.4%
O=C(Nc1ccc(C(F)(F)F)cc1)Nc1ccc2c(c1)[C@H]1C[C@H](CC(=O)N3CCc4ccccc4C3)O[C@H](CO)[C@H]1O2 41.9%
C[C@H](CO)N1C[C@H](C)[C@@H](CN(C)S(C)(=O)=O)Oc2ncc(-c3ccc(F)cc3)cc2C1=O 15.8%
CCS(=O)(=O)N1CC2(CN(C(=O)c3ccc(F)cc3)[C@@H](CO)c3[nH]c4cc(OC)ccc4c32)C1 11.6%
COCC(=O)N1CC[C@@H]2[C@@H](CO)Nc3ccc(C#Cc4ccc(F)cc4)cc3[C@@H]21 12.9%
O=C(Cc1cccnc1)N1[C@H](CNCC2CCC2)[C@H](c2ccccc2)[C@@H]1CO -21.2%
Cc1noc(C)c1S(=O)(=O)N(C)C[C@H]1OCc2ccccc2-c2ccccc2C(=O)N([C@H](C)CO)C[C@H]1C -25.8%
CO[C@H]1CC[C@H]2CCOc3c(C#N)cccc3C(=O)N(C)C[C@@H](OC)[C@@H](C)C(=O)N(C)C[C@H]1O2 -18.4%
CCC(=O)N(CC(C)C)C[C@@H]1[C@@H](c2ccccc2)[C@H](CO)N1C(=O)C1CCC1 3.26%
CC(C)(C)S(=O)N1Cc2cc(C(=O)NCc3ccc(Oc4ccccc4)cc3)nc(-c3cccc(-c4cccc(F)c4)c3)c2[C@@H]1CCO (some centres not stated) 9.98%

inhibition, active:
CC(C)(C)S(=O)N1Cc2cc(C(=O)NCc3ccc4c(c3)OCO4)nc(-c3cccc(-c4cccc(F)c4)c3)c2[C@@H]1CCO (some centres not stated) 55.2%
CN1C(=O)c2cc(NC(=O)Cc3cccs3)ccc2OC[C@@H]2O[C@@H](CC(=O)NCCc3ccncc3)CC[C@H]21 60.1%
COc1ccc(S(=O)(=O)Nc2ccc3c(c2)C(=O)N([C@@H](C)CO)C[C@H](C)[C@@H](CN(C)S(=O)(=O)c2ccc(Cl)cc2)OCCCC[C@@H](C)O3)cc1 50.6%
C[C@H]1CN([C@@H](C)CO)C(=O)c2cccc(NC(=O)c3nc4ccccc4s3)c2O[C@@H]1CN(C)C(=O)Nc1ccc2c(c1)OCO2 78.9%
COc1cccc(-c2ccc([C@@H]3[C@@H](C#N)N(C(=O)Cc4ccncc4)[C@@H]3CO)cc2)c1 50.4%
C[C@@H]1CN([C@H](C)CO)C(=O)c2ccccc2-c2ccccc2CO[C@@H]1CN(C)Cc1cccc2c1OCCCO2 59.4%
Cc1ccc(S(=O)(=O)N[C@H]2C=C[C@H](CC(=O)NCc3ccc(Cl)c(Cl)c3)O[C@H]2CO)cc1 52.5%
C[C@@H]1CN([C@@H](C)CO)C(=O)c2ccccc2-c2ccccc2CO[C@H]1CN(C)C(=O)Nc1ccc(-c2ccccc2)cc1 73.6%
Cc1cccc(-c2ccc([C@@H]3[C@@H](CO)N4CCCCN(S(=O)(=O)c5ccccc5F)C[C@@H]34)cc2)c1 63.6%
C[C@@H]1CN([C@H](C)CO)C(=O)c2ccccc2-c2ccccc2CO[C@@H]1CN(C)Cc1ccc(Oc2ccccc2)cc1 83.9%
